Assay outcomes as filed in PubChem.
KCNQ2 inh: blocks the rat KCNQ2 potassium channel | O88943 | CHO-K1 KCNQ2, FluxOR thallium flux, 20 min; stronger effect = lower value | B-score at 10 µM | 310,000 tested, 1.1% active;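 active means fluorescence ratio B-score at most minus 3 library SDs, with starting brightness B-score within 2 library SDs, cut at about -5.5 in these data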
KCNQ2 pot: enhances the rat KCNQ2 potassium channel. O88943. CHO-K1 KCNQ2, FluxOR thallium flux fluorescence; stronger effect = higher value. B-score at 10 µM. 310,000 tested, 0.54% active;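 active means fluorescence ratio B-score at least 3 SD of library B-scores, with initial fluorescence B-score within 3 of them, cut at about 5.3 in these data; same plate scores as AID 2156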;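 further: B-score of peak minus minimum over baseline fluorescence ratio after K+ and Tl+ stimulus; positive B-score means potentiation of KCNQ2 with more thallium influx and brighter signal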
Kir21 conf inh: confirmation of mouse Kir2.1 potassium channel inhibitors; shares compounds with KCNQ2 pot; Kir2.1-expressing cells, FluxOR thallium flux fluorescence; stronger effect = lower value; Tl flux remaining, % of negative control (stronger effect = lower value), % at 10 µM; 2,300 tested, 41% active; AID 2032;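 active means Primary-screen hit whose thallium flux fell at least 3 control SD below untreated wells in both duplicates, with normal baseline fluorescence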;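 further: 0% = blank wells without stimulus and 100% = stimulated no-compound controls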
HEK293 Tl flux: alters thallium flux in parental HEK293 cells, Kir2.1 counter-screen | shares compounds with KCNQ2 pot | FluxOR thallium flux fluorescence; 0% = unstimulated blank wells | FluxOR signal as % of negative control (100 = no effect), % at 10 µM | 2,300 tested, 19% active | AID 2105;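 active means dye signal at least 3 control SD above or below untreated wells in both duplicates, raw fluorescence within 3, either direction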;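 further: percent is based on the flux ratio of peak minus minimum fluorescence over baseline F0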
CHO-K1 Tl ctr: parental CHO-K1 activity in KCNQ2 potentiator counter-screen; AID 2282; parental CHO-K1 cells, FluxOR thallium flux fluorescence; zero = vehicle mean+3SD, 100% = vehicle-minus-blank window; activity increase over 3SD of controls, % at 10 µM; shares compounds with KCNQ2 pot; 1,200 tested, 43% active;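 active means signal rise of at least 3 SD above the untreated control mean, in both duplicate wells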;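 further: counter screen of KCNQ2 potentiator hits so any rise reflects channel-independent effects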
KCNQ1 sel pot: tests whether KCNQ2 potentiators also act on human KCNQ1; CHO KCNQ1 stable, FluxOR thallium flux fluorescence; beyond 3SD, as % of vehicle-control signal; activation over 3SD threshold, % at 10 µM; shares compounds with KCNQ2 pot; 1,200 tested, 28% active; AID 2283;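 active means fluorescence ratio rise of at least 3 SD of vehicle wells above their mean, in both replicate wells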;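 further: 0% = vehicle mean plus 3 SD and 100% = vehicle minus unstimulated blank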
KCNQ2 pot confirm: confirmation of rat KCNQ2 potassium channel potentiators; shares compounds with KCNQ2 pot; CHO-KCNQ2 cells, FluxOR thallium flux fluorescence; potentiation, less the hit threshold, % at 10 µM; 1,200 tested, 68% active; AID 2287;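 active means fluorescence ratio rising 3 SD or more over the vehicle control mean in both replicates, plus primary screen hit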;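 further: peak minus minimum thallium fluorescence divided by baseline after K/Tl stimulus; 0% = vehicle mean plus 3 SD and 100% = vehicle minus unstimulated blank difference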
Kir21 spec: mouse Kir2.1 off-target activity of KCNQ2 potentiators; HEK293 Kir2.1, FluxOR thallium flux fluorescence; 1,200 tested, 2% active; shares compounds with KCNQ2 pot; AID 2345; activity over 3SD threshold, % at 10 µM;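 active means fluorescence ratio rise of at least 3 SD above the vehicle-control mean, seen in both replicates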;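 further: 0% = vehicle mean plus 3 SD and 100% = vehicle minus no-stimulus blank window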
KCNQ2 W236L MoA: rat KCNQ2 W236L mutant potentiation by KCNQ2 potentiators; shares compounds with KCNQ2 pot; CHO KCNQ2-W236L, automated patch clamp current; current increase over 3SD of negative controls (%), stronger effect = higher value, % at 25 µM; 940 tested, 10% active;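 active means current increase at least 3 SD of the untreated controls above them in both duplicate recordings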
* marks the source's active call; other numbers are inactive results; i = inactive; / = not tested or not shown. Compounds with a hit are over-represented: about 1.6% of the library has one in this group of screens.

SMILES	KCNQ2 inh	KCNQ2 pot	Kir21 conf inh	HEK293 Tl flux	others
CC1CCN(C(=O)CSc2nnc(CNC(=O)c3ccc(F)cc3)o2)CC1	i	0.05	/	/
O=S(=O)(Nc1ccc(-c2cn3c(n2)SCC3)cc1)c1ccccc1F	i	/	/	/
COc1cccc(OC)c1NC(=O)C1CCCN1C(=O)Nc1cccc(Cl)c1 (centres undefined)	i	/	/	/
N#CC1=C(SCc2ccccc2)NC(=O)CC1c1ccco1 (centres undefined)	i	/	41.0%*	i
CCc1nc(C)cn1S(=O)(=O)c1cc(Cl)c(OC)cc1Cl	i	0.58	57.5%*	i
CN1CCN(Cc2coc3c(Cl)cc(Cl)cc3c2=O)CC1	i	/	/	/
O=C(CC(c1ccccc1)c1cc(Br)ccc1O)NCc1ccco1 (centres undefined)	i	18.3*	/	/	CHO-K1 Tl ctr=-7.2;KCNQ1 sel pot=-1.0;KCNQ2 pot confirm=66.8*;Kir21 spec=-65.8;KCNQ2 W236L MoA=i
CCCCCCNC(=O)CC(c1ccccc1)c1cc(Br)ccc1O (centres undefined)	i	29*	i	i	CHO-K1 Tl ctr=-3.0;KCNQ1 sel pot=-28.1;KCNQ2 pot confirm=64.0*;Kir21 spec=-43.4;KCNQ2 W236L MoA=i
CCC(Cc1ccccc1)NC(=O)C1CC1 (centres undefined)	i	0.9	/	/
COc1ccccc1/C=C(\NC(=O)c1ccccc1)C(=O)NCc1ccco1	i	0.73	i	i
Cc1nc2cc(NC(=O)Nc3ccc(Br)cc3)ccc2o1	i	1.5	/	/
O=C(O)/C=C/C(=O)N1CCN(c2cccc(Cl)c2)CC1	i	0.11	i	i
O=C(CP(=O)(c1ccccc1)c1ccccc1)N/N=C/c1cc(Br)cc(Br)c1O	i	0.74	/	/
CCCCCCc1cc2cc(S(=O)(=O)c3ccc(Cl)cc3)c(=O)oc2cc1O	i	1.16	/	/
c1ccc(COc2ccc(CNCc3cccs3)cc2)cc1	i	/	10.5%*	72.0%*
O=C(O)/C=C/C(=O)c1ccc2c(c1)CCc1ccccc1-2	i	8.56*	/	/	CHO-K1 Tl ctr=30.1*;KCNQ1 sel pot=-7.0;KCNQ2 pot confirm=35.2*;Kir21 spec=-72.6;KCNQ2 W236L MoA=i
CN1CCN(CC(O)Cn2c3ccccc3c3ccccc32)CC1 (centres undefined)	i	/	/	/
Cc1ccc(CN2CCC(c3cc(-c4cccs4)n[nH]3)CC2)cc1	i	/	26.0%*	i
O=C(Cc1nnc(NC(=O)c2cccc([N+](=O)[O-])c2)s1)NCc1ccccc1	i	1.49	/	/
COc1ccc(C)cc1NC(=O)C(=O)NNC(=O)c1ccco1	i	14.7*	i	359.0%*	CHO-K1 Tl ctr=3.4*;KCNQ1 sel pot=-30.9;KCNQ2 pot confirm=54.2*;Kir21 spec=-12.3;KCNQ2 W236L MoA=i
CC(NC(=O)c1ccc(Br)cc1)c1ccc2c(c1)CCCC2 (centres undefined)	i	7.6*	i	i	CHO-K1 Tl ctr=43.2*;KCNQ1 sel pot=-2.0;KCNQ2 pot confirm=40.5*;Kir21 spec=-28.9;KCNQ2 W236L MoA=i
CC(OC(=O)c1ccc(OCC2CCCO2)cc1)C(=O)N(C)Cc1ccccc1 (centres undefined)	i	/	/	/
Cc1ccc(C(OC(=O)c2ccco2)C(=O)NC(C)(C)C)cc1 (centres undefined)	i	/	/	/
Cc1cccc(S(=O)(=O)Nc2nc3ccccc3nc2OC(C)C)c1	i	/	/	/
Cn1c(=O)c2c(ncn2CC(=O)N/N=C/C=C\c2ccccc2[N+](=O)[O-])n(C)c1=O	i	1.02	/	/
SMILES	KCNQ2 inh	KCNQ2 pot	Kir21 conf inh	HEK293 Tl flux	others
CCCNC(=O)c1onc(CSc2ccc(Cl)cc2)c1C(=O)NC(C)C	i	/	/	/
COc1ccc(-c2cc(C3CCN(C(=O)OC(C)(C)C)CC3)[nH]n2)cc1	i	/	/	/
CCOCc1cn(CC(=O)c2ccc([N+](=O)[O-])cc2)c(C)nc1=N	i	/	i	i
CC(=O)Nc1ccc(NC(=O)CS(=O)(=O)c2cn(CC(=O)N3CCCC3)c3ccccc23)cc1	i	/	/	/
O=C(CS(=O)CC(=O)N(CC(=O)NC1CCCC1)c1ccccc1F)Nc1ccc(F)cc1 (centres undefined)	i	0.59	/	/
COC(=O)C1CCN(C(=O)COC(=O)C2CCN(S(=O)(=O)c3ccc(C)c(C)c3)CC2)CC1	i	/	/	/
